This is part of a sample that, as a whole, favours compounds with a hit. Of some 79,000 tested, about 15% had one in any assay. Rule as the data show it: active = growth inhibition above about 70%; inactive = the rest.
Assays:
[1] = NCI Yeast Anticancer Drug Screen. Data for the rad50 strain (AID 155);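 also: 0% = growth of vehicle-only cultures of the same strain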; settings: S. cerevisiae rad50 strain growth inhibition; at 50.0 µM; stronger effect = higher value
In short: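 Growth of the mutant yeast was measured after compound exposure and referenced to vehicle-treated cultures.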

[2] = NCI Yeast Anticancer Drug Screen. Data for the mec2-1 strain (AID 157); settings: S. cerevisiae mec2-1 strain, at 50.0 µM, stronger effect = higher value
In short: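 Growth inhibition is read against vehicle-treated controls after compound exposure of the mec2-1 yeast strain, which is defective in DNA damage repair or cell cycle control.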

[3] = NCI Yeast Anticancer Drug Screen. Data for the sgs1 mgt1 strain (AID 161);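 also: 0% = growth of cultures given vehicle only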; settings: S. cerevisiae sgs1 mgt1 strain, at 50.0 µM, stronger effect = higher value
In short: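 Growth of a repair-deficient yeast mutant was monitored after compound treatment and expressed as inhibition relative to vehicle-treated cultures.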

[4] = NCI Yeast Anticancer Drug Screen. Data for the cln2 rad14 strain (AID 165);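 also: 0% = growth equal to vehicle treated cultures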; settings: S. cerevisiae cln2 rad14 strain, at 50.0 µM, stronger effect = higher value
In short: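 Growth inhibition, relative to vehicle-treated controls, is the read-out. The test organism is a yeast strain with defined genetic alterations, cln2 rad14.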

[5] = NCI Yeast Anticancer Drug Screen. Data for the bub3 strain (AID 167); settings: S. cerevisiae bub3 mutant strain, at 50.0 µM, stronger effect = higher value
In short: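 Whole-cell yeast assay. The mutant strain was incubated with compounds, and growth inhibition was determined by comparison with vehicle-treated cells.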

[6] = NCI Yeast Anticancer Drug Screen. Data for the mlh1 rad18 strain (AID 175); settings: S. cerevisiae mlh1 rad18 strain growth inhibition; at 50.0 µM; stronger effect = higher value
In short: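 Cells of a genetically altered yeast strain, deficient in DNA damage repair, were treated with compound. Their growth was then compared with that of vehicle-treated cultures to give inhibition.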

Measured: growth inhibition

S=c1cc(Cc2ccccc2)[nH]c(=S)[nH]1
inactive: [1] -1.2% | [2] -11.1% | [3] -6.15% | [4] -7.75% | [5] -14% | [6] 4.85%

CCCCCCCCCCCCCC(=O)OCC(CCS(=O)(=O)O[C@H]1CC[C@@]2(C)C(=CC[C@@H]3C2CC[C@]2(C)C(=O)CCC32)C1)OC(=O)CCCCCCCCCCCCC (some centres not stated)
inactive: [1] -32.8% | [2] -30.9% | [3] -15.3% | [4] -26.6% | [5] -22.2% | [6] -23.6%

c1ccc(-c2cc(-c3cc(-c4ccccc4)n(-c4ccccc4)n3)nn2-c2ccccc2)cc1
inactive: [1] -2.9% | [2] -13.2% | [3] -19.3% | [4] -2.55% | [5] -14% | [6] -38.3%

C/C(=N/OC(=O)c1cccc2c(=O)c3ccccc3[nH]c12)[C@H]1CC[C@H]2[C@@H]3CCC4=C/C(=N/OC(=O)c5cccc6c(=O)c7ccccc7[nH]c56)CC[C@]4(C)[C@H]3CC[C@]12C
inactive: [1] 29.4% | [2] 38% | [3] 66.5% | [4] 28.4% | [5] 48.9% | [6] 36.5%

Nc1c(Br)cc(Br)c(C(=O)O)c1Br
inactive: [1] 6.35% | [2] -16.1% | [3] 10.8% | [4] 2.8% | [5] -15.2% | [6] -1.75%

O=C(O)/C(=C\c1ccccc1Cl)S(=O)(=O)c1ccccc1
inactive: [1] -25.5% | [2] -6.45% | [3] -12.6% | [4] -0.35% | [5] -16% | [6] 15.1%

COc1ccc2ncc(COC(C)=O)c(COC(C)=O)c2c1
inactive: [1] -10.9% | [2] -9.45% | [3] -7.8% | [4] 14.7% | [5] -12.4% | [6] -8.4%

O=C1C(c2ccccc2)=C(c2ccccc2)/C1=C\c1ccc(Cl)cc1Cl
inactive: [1] 7.4% | [2] -5.9% | [3] -13.9% | [4] -8.9% | [5] 5.5% | [6] -13.8%

COc1ccc2c(c1O)C1(CCN(C)C)CC(=O)CCC1C=C2 (configuration not stated)
inactive: [1] 13.2% | [2] -11.5% | [3] 9.55% | [4] 6.2% | [5] 25.5% | [6] 12.4%

CC(C(=O)c1ccccc1)C(c1ccccc1)N1CCOCC1 (configuration not stated)
inactive: [1] 2.1% | [2] -7.5% | [3] -16.3% | [4] 3.25% | [5] 6.35% | [6] -5.15%

O=C1C(NS(=O)(=O)c2ccccc2)=C(n2cnc3ccccc32)C(=O)c2ccccc21
inactive: [1] 0.75% | [2] 4.4% | [3] 12.1% | [4] -1.95% | [5] 1.65% | [6] -58.8%

O=C1CC(=O)c2cccc3cccc1c23
inactive: [1] 42.8% | [2] 22.7% | [3] 44.4% | [4] 7.35% | [5] 47.9% | [6] 27.1%

CC1(C(=O)O)CCCN1 (configuration not stated)
inactive: [1] 9.35% | [2] -7.6% | [3] -20.6% | [4] 15.4% | [5] -0.95% | [6] -9%

BrC1=CCC23CC=C(Br)[C@H]4CC2(COC3)C[C@@H]1O4 (some centres not stated)
inactive: [1] 25.2% | [2] -0.55% | [3] 0.6% | [4] -0.05% | [5] -19.4% | [6] -9.75%

S=C(CC(=S)N1CCOCC1)N1CCOCC1
inactive: [1] -15.1% | [2] -1.5% | [3] -10.5% | [4] -14.7% | [5] -11.7% | [6] -1.75%

Cc1ccccc1CN
inactive: [1] 28.9% | [2] 3.05% | [3] -10.8% | [4] 1.05% | [5] 18.3% | [6] 23.6%

CC1O[C@@]2(CC[C@H]3[C@@H]4CCC5=CC(=O)CC[C@]5(C)[C@H]4CC[C@@]32C)C1=O (some centres not stated)
inactive: [1] -0.55% | [2] 4.95% | [3] 11.4% | [4] -16.8% | [5] 26.9% | [6] 25.9%

CC1(C)C2CC3C(CCC4C(=O)OC(=O)C43)C1C2 (configuration not stated)
inactive: [1] -1.2% | [2] 10.2% | [3] -3.8% | [4] -5.3% | [5] -4.3% | [6] -2.35%

CC1=N/C(=C\c2ccc(N)cc2)C(=O)N1Nc1nnc(NN2C(=O)/C(=C/c3ccc(N)cc3)N=C2C)c2ccccc12
inactive: [1] -11.7% | [2] -13.3% | [3] 1.2% | [4] 7.35% | [5] -30.4% | [6] -2.35%

CC1(C)CC2CC(CC(C)(C)C2=O)C1=O
inactive: [1] -8.65% | [2] -11% | [3] -0.7% | [4] 5.05% | [5] 7.9% | [6] -1.75%

Fc1ccc2nncc(SCc3ccc(Cl)c(Cl)c3)c2c1
inactive: [1] -1% | [2] 0.15% | [3] 3.8% | [4] -11.2% | [5] 18.4% | [6] -2.05%

O=C(Nc1ccc([N+](=O)[O-])cc1)N1CCOCC1
inactive: [1] 4.8% | [2] -17.8% | [3] 21.5% | [4] -1.25% | [5] 25.2% | [6] 15.2%

O=C1C2CN(Cc3ccccc3)CC2C(=O)N1c1ccccc1 (configuration not stated)
inactive: [1] 1.9% | [2] 13% | [3] 9.25% | [4] -51.8% | [5] -37.7% | [6] 18.2%

COc1ccc(N=Cc2ccc(C=Nc3ccc(OC)cc3OC)cc2)c(OC)c1
inactive: [1] 10.6% | [2] -21.6% | [3] 5.15% | [4] 7.7% | [5] -5.45% | [6] -1.9%

c1ccc(CCCCc2ccccc2)cc1
inactive: [1] 25.1% | [2] 3.2% | [3] 14.1% | [4] 6.4% | [5] 3.35% | [6] 11.4%

CC(=O)C1C(=O)C(=O)N(c2ccc([N+](=O)[O-])cc2)C1=O (configuration not stated)
inactive: [1] -26.9% | [2] -37.4% | [3] -10.7% | [4] 20.9% | [5] -1.9% | [6] -37.5%

CCC1CN2CCc3cc(OC)c(OC)cc3C2CC1(O)C#N (configuration not stated)
inactive: [1] 9.9% | [2] 18.9% | [3] -5.9% | [4] 0.6% | [5] 12.8% | [6] 39%

O=C(O)C(=O)Cc1c[nH]c2ccccc12
inactive: [1] 1.2% | [2] -7.55% | [3] 29.4% | [4] 7.3% | [5] -11.1% | [6] -3.7%

CCOc1cccc(N)c1
inactive: [1] -69.2% | [2] -20.7% | [3] -55.5% | [4] -51% | [5] -41.7% | [6] -80.2%

Cc1nc(N)nc(C)c1N=Nc1cc(Br)ccc1Br
inactive: [1] 26.1% | [2] -14.1% | [3] -15.4% | [4] -13.7% | [5] 0.35% | [6] -7.6%

O=C(/C=C/c1ccccc1)Sc1ccccc1
inactive: [1] -2% | [2] -7.6% | [3] 13.2% | [4] -1.75% | [5] -8.1% | [6] 1.65%

CN(C)C(=O)Sc1ccc(O)cc1
inactive: [1] 5.05% | [2] -21.6% | [3] -4.65% | [4] -28.3% | [5] 12.9% | [6] -2.8%

O=[N+]([O-])c1ccccc1N=N/C(Cc1ccccc1)=N\Nc1ccccc1
inactive: [1] 10.8% | [2] 19.9% | [3] -8.25% | [4] 11.6% | [5] -12.6% | [6] -17.8%

S=C(NCCNC(=S)SCc1c(Cl)c(Cl)c(Cl)c(Cl)c1Cl)SCc1c(Cl)c(Cl)c(Cl)c(Cl)c1Cl
inactive: [1] 48.1% | [2] 14.3% | [3] 24.6% | [4] -8.85% | [5] -0.7% | [6] 59.8%

N#CC1(N)c2ccccc2-c2ccccc21
inactive: [1] 34.8% | [2] 1.95% | [3] 3.4% | [4] 9.65% | [5] 3.65% | [6] 4.8%

CCC(Br)C(=O)Nc1ccccc1C (configuration not stated)
inactive: [1] 27% | [2] 3.25% | [3] 6.75% | [4] -14.2% | [5] 20.6% | [6] 0.4%

CC(=O)N(C(=O)CC(=O)N1N=C(C)C(N=Nc2cccc([N+](=O)[O-])c2)C1=O)c1ccc(Cl)cc1 (configuration not stated)
inactive: [1] -10.3% | [2] -4.5% | [3] -5.9% | [4] -11.2% | [5] -15.1% | [6] 2%

Cc1ccc(/C(O)=C/C(=O)C(=O)NN=C(c2ccccc2)c2ccccc2)cc1
inactive: [1] 5.9% | [2] -11.9% | [3] 26.8% | [4] 4.85% | [5] 20.3% | [6] -1.85%

CCCCCCCCCCCCCCCCCCCCCCCCCCCCCCCCCCCCSC(=N)N
inactive: [1] 8.25% | [2] 0.45% | [3] 3.8% | [4] -7.05% | [5] -0.25% | [6] 12.8%

C/C(CCc1ccccc1)=N\Nc1ccc([N+](=O)[O-])cc1[N+](=O)[O-]
inactive: [1] -31.9% | [2] -44.6% | [3] -2.9% | [4] -17% | [5] -17.4% | [6] -19.4%

C=C(C)CC1(C)C(=O)CCC1O (configuration not stated)
inactive: [1] -13.7% | [2] -15.8% | [3] 3.9% | [4] -30.8% | [5] 6.1% | [6] 6.25%

Cc1ccc(C)c2c(Cl)c3c(C)ccc(C)c3nc12
inactive: [1] -8.45% | [2] -4.65% | [3] 0.3% | [4] -29.4% | [5] -9.8% | [6] 7.25%

— PubChem BioAssay (NCI)
